SNCA viab count – cell viability loss counter-screen | hit rate 0.12% among 150,000 | HEK-293-SNCA-luc viability, GF-AFC fluorescence, 24 h | Potency, µM (highest dose often 57.1 µM), for the others: at the highest dose activity change, negative = cytotoxicity, usual class: cytotoxic;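 also: 0% = DMSO-treated cells and -100% = medium-only wells without cells; nearly all actives have a fitted effect of over 30% in size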
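Cytotoxicity counterscreen: after 24 h compound treatment of genome-edited SNCA-luciferase HEK-293 cells, live-cell protease substrate GF-AFC read by fluorescence after 30 min; activity scaled between DMSO (0%) and medium-only (-100%), curves Hill-fitted.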
SNCA expr inh – reduces expression of the alpha-synuclein gene; HEK-293 SNCA-luciferase knock-in, luminescence, 24 h; Potency, µM (top dose mostly 57.2 µM), without a hit: at the highest dose activity change, negative = inhibition, hits mostly inhibitors; hit rate 0.17% among 140,000;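 also: plate controls were DMSO cells for no effect and cell-free wells for full effect; nearly all actives have a fitted effect of over 45% in size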
GPT2 inh – GPT2 alanine aminotransferase inhibition. Q8TD30. Recombinant GPT2, coupled pyruvate oxidase/HRP Amplex Red fluorescence. Potency, µM (highest dose often 57.7 µM), without a hit: at the top dose activity change, negative = inhibition, most hits filed as inhibitors. hit rate 0.25% among 100,000. AID 1671188; also: nearly all actives have a fitted effect of over 60% in size
Target sequence (Q8TD30 whole entry, looked up): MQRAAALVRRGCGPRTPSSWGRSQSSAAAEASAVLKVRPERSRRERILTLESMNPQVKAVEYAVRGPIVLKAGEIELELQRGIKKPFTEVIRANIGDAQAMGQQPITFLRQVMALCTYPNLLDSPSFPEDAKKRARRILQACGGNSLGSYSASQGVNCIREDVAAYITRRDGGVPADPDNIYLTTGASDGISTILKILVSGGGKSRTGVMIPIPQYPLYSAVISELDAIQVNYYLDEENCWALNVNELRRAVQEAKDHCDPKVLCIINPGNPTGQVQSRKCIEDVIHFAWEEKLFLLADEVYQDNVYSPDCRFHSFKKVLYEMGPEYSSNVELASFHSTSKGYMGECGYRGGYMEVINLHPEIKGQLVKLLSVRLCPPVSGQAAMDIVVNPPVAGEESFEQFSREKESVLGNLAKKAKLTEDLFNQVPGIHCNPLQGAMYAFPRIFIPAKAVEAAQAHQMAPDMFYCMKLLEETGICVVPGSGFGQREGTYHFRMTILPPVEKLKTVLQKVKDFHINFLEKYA
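Recombinant GPT2 (10ng/uL) with 250uM a-KG and 2mM L-alanine, 30 min at room temperature, in HEPES pH 7.5 buffer. Pyruvate detected by pyruvate oxidase/HRP/Amplex Red fluorescence after 30 min in the dark; AOA (50uM) as positive control.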
The depositor's hits bear a star; i = inactive; ? = inconclusive; . = not tested or not shown; ! = a repeat was not active; [ ] = dose if it differs, or a comment. Compounds with a hit are over-represented: about 0.32% of the library has one in this group of screens. Calls follow the shape of the dose curve; as a rule, active = well fitted curve in the direction sought with a large enough effect; inconclusive = small, poorly fitted or top-dose-only effect, or another doubt; inactive = no such curve, though single readings can be large; an effect the other way counts as inactive or inconclusive. Unless noted, % is scaled to controls: 0 for no effect and ±100 for the full control effect; potency is read from the fitted curve at half-maximal effect.

SMILES	SNCA viab count	SNCA expr inh	GPT2 inh
CCS(=O)(=O)c1oc(-c2ccc(F)cc2)nc1S(=O)(=O)c1ccc(Br)cc1	15.8µM*	?	.
CC(=O)NC1(C)CCN(Cc2ccc(-c3ccccc3Oc3ccccc3)cc2)C1 (configuration not stated)	-15.6%[87.6 µM]	-18.0%[87.6 µM]	2.0%[88.5 µM]
CCc1nc2c(c(-c3ccc(OC)cc3)n1)CN(C(=O)c1ccc3c(c1)OCO3)CC2	-10.8%	?	i
COc1ccc(C(=O)N2CCCN(c3nccc(Nc4ccc(C)cc4)n3)C2)cc1	-6.8%[12.5 µM]	?	i
O=C(NCCCc1ccccc1)C1CN(C2CCCCC2)C(=O)N1 (configuration not stated)	-6.8%[12.5 µM]	-9.0%[87.6 µM]	i
Cc1ccc(C(=O)NC2CCN(Cc3cccc(-c4ccc(F)c(F)c4)c3)CC2)cc1	-11.4%	?	i
O=C(NC1CCCN(c2ccnc3ccnn23)C1)c1cncc(Br)c1 (configuration not stated)	4.0%	-6.6%	-1.0%
Cc1ccc(-c2cccc(CN3CCCC(c4nc5ccc(F)cc5c(=O)[nH]4)C3)c2)c(C)c1 (configuration not stated)	-1.3%	-15.7%	i
COc1ccc2c(c1)c1c(c(=O)n(CCc3ccccc3)c(=O)n1Cc1ccccc1)n2C	-17.3%	1.7%	.
COCCN1CCC2(C1)CN(C)c1ccc(C(=O)Nc3ccccc3)cc12 (configuration not stated)	-1.7%[87.6 µM]	10µM*	3.9%[88.5 µM]
Cn1nc(C(=O)NC2CCCc3c2[nH]c2ccccc32)c2ccccc2c1=O (configuration not stated)	-4.1%	-5.2%	0.6%
COc1cc2ncnc(Nc3ccc(F)c(Cl)c3)c2cc1O	-1.0%	.	i
O=c1[nH]nc(Sc2ncc([N+](=O)[O-])s2)n1-c1ccc2c(c1)OCCO2	24.1µM*	?	-9.8%
Cc1ccccc1-c1nccc2c(=O)cc(-c3cccnc3)oc12	-17.7%[87.6 µM]	-13.0%[87.6 µM]	-0.4%[88.5 µM]
Cc1cc(C)c2c(CC(=O)Nc3ccc(S(=O)(=O)N4CCCC(C)C4)cc3)coc2c1 (configuration not stated)	2.2%	?	.
O=C1CC2(CCN(C(=O)C3CCCN(C(=O)Nc4ccccc4)C3)CC2)Oc2ccccc2N1 (configuration not stated)	-11.5%	-28.6%	-9.2%
CCc1cccc(NC(=O)Cn2c(=O)n(Cc3ccccc3)c(=O)c3c(C)c(C(=O)N(C)C)sc32)c1	-12.9%	12.6µM*	.
CCC1C(=O)N(C)c2cnc(Nc3ccc(C(=O)NC4CCC(N5CCN(CC6CC6)CC5)CC4)cc3OC)nc2N1C(C)C (configuration not stated)	23.8µM*	.	0.3%
CCOc1ccc(Cc2nc(-c3c(C)nc4ccccn34)cs2)cc1	11.9µM*	.	-11.9%
CC(C)S(=O)(=O)c1oc(-c2ccc(F)cc2)nc1S(=O)(=O)c1ccccc1	2.51µM*	?	.
C[C@@H]1O[C@@H](O[C@H]2[C@H](Oc3cc(O)c(C(=O)CCc4ccc(O)cc4)c(O)c3)O[C@H](CO)[C@@H](O)[C@@H]2O)[C@H](O)[C@H](O)[C@H]1O	-1.8%	.	7.08µM*
O=C(NCc1ccco1)c1ccc2c(c1)CC(=O)N2Cc1cccc(F)c1	4.6%	27.2%	i
Cc1cccc(-c2cccc(CN3CCC(N[S+](=O)([O-])c4cccs4)CC3)c2)c1	0.7%	-4.1%	-6.3%
C=C1/C(=C/C=C2\CCC[C@]3(C)[C@@H]([C@H](C)/C=C/[C@@H](C)C(C)C)CC[C@@H]23)C[C@@H](O)C[C@@H]1O	-10.5%	.	i
COc1cccc(-c2cn3cc(C(=O)NCCc4ccccc4F)nc3s2)c1	-2.4%	17.1%	-13.9%
SMILES	SNCA viab count	SNCA expr inh	GPT2 inh
COCCN1CCC2(C1)CN(C)c1ccc(C(=O)Nc3ccc(F)cc3)cc12 (configuration not stated)	-7.1%[87.6 µM]	-2.3%[87.6 µM]	-27.6%[88.5 µM]
COc1ccc(F)cc1-c1cccc(C(=O)NCCNC(=O)c2ccc(Cl)cc2)c1	3.4%	5.0%	2.0%
C=Cc1ccc(Cn2c(C(=O)O)c(CNCCc3ccccc3)c3ccc(C)cc32)cc1	28.2µM*	?	.
Cn1ncc2c(C(=O)NCc3cccc(F)c3)cc(-c3ccc(Cl)cc3)nc21	-12.6%	-29.6%	i
Cc1ccc(C(Nc2ccccn2)c2ccc3cccnc3c2O)cc1 (configuration not stated)	-19.1%	?	.
Cc1cccc(-c2nc3ccc(C(=O)N(C)C)cc3o2)n1	1.0%	?	1.8%
COc1ccc(C(=O)NC2CCN(c3cnn(CC4CC4)c(=O)c3)CC2)cc1OC	8.4%	15.4%	-6.5%
C=C1/C(=C/C=C2\CCC[C@]3(C)[C@@H]([C@H](C)/C=C/C(=O)C4CC4)CC[C@@H]23)C[C@@H](O)C[C@@H]1O	23.8µM*	.	-12.6%
COc1cccc(-c2cccc(C(=O)N3CCCC3C(=O)NCCCc3ccccc3)c2)c1 (configuration not stated)	4.8%[12.5 µM]	-0.5%	?
O=C(Nc1cc2cc[nH]c2cn1)c1ccccc1	?	1.52µM*	-2.1%
COc1ccc2[nH]c3c(c2c1)CCNC31CCN(C(=O)c2cnccc2C)CC1	5.0%[12.5 µM]	?	0.3%
O=C(CCC1CCCN(S(=O)(=O)c2cccc(F)c2)C1)Nc1ccc(F)cc1 (configuration not stated)	-29.5%	?	-10.8%
Cc1nn(C)c2c1C(c1ccc(C(F)(F)F)cc1)C(C#N)=C(N)O2 (configuration not stated)	6.8%	22.5%	15.3µM*!
CS(=O)(=O)c1oc(-c2ccc(F)cc2)nc1S(=O)(=O)c1ccc(Cl)cc1	-6.2%	8.8%	.
Cc1ccc(S(=O)(=O)c2nc(-c3cccs3)oc2SC(C)C)cc1	1.6%	19.6%	.
CCN(CC)C(=O)c1sc2c(c1C)c(=O)n(Cc1ccccc1)c(=O)n2CC(=O)Nc1ccc(OC)cc1	-6.3%	-6.3%	.
CN(C)CCN(Cc1ccc(-c2ccc(CNCCc3ccccc3)cc2)cc1)C(=O)CCC1CCCC1	18.9µM*	.	3.6%
COc1ccc2[nH]c3c(c2c1)CCNC31CCN(C(=O)c2cccnc2C)CC1	-2.6%[12.5 µM]	20µM*	2.9%
O=C(Cc1ccsc1)N1CCOc2ccc(CN3CCCCCC3)cc2C1	-18.0%	7.4%	i
Cc1ccc(-n2[nH]c(C)c(N=Nc3cccc(-c4cccc(C(=O)O)c4)c3O)c2=O)cc1C	-18.2%	-0.8%	1.93µM*
CC(C)CC(NC(=O)OCc1ccccc1)C(=O)NC(CC(C)C)C(=O)NC(CCC(=O)O)C(=O)Nc1ccc2ccccc2c1 (configuration not stated)	-18.7%	.	2.6%
O=C(NCc1ccc2c(c1)CCN2C(=O)c1ccc(F)cc1)c1c(F)cccc1F	-7.2%	-1.9%	.
Fc1ccc(-c2nc(-c3cccs3)c(-c3cccs3)[nH]2)cc1	-11.0%	-5.0%	.
COc1cc2ncnc(Nc3ccc(F)c(Cl)c3)c2cc1NC(=O)/C=C/CN1CCCCC1	23.8µM*	.	-10.7%
CCCCN(C)C(=O)CSc1nc2ccccc2nc1Cc1ccc(C)cc1	?	14.1µM*	.
CC(=O)NCCc1c[nH]c2ccc(O)cc12	-1.4%	-8.0%	3.16µM*
C=CC(=O)Nc1cccc(Oc2nc(Nc3ccc(N4CCN(C)CC4)cc3)ncc2Cl)c1	2.99µM*!	8.5%	-11.3%
O=C(NCCc1ccc(Cl)cc1)c1nc2sccn2c1-c1ccc(C(F)(F)F)cc1	-22.4%	?	-14.7%
Cc1cc(Nc2cc(N3CCN(C)CC3)nc(C=Cc3ccccc3)n2)n[nH]1	?	-2.7%[87.6 µM]	i
CC(C)S(=O)(=O)c1oc(-c2cccs2)nc1S(=O)(=O)c1ccc(F)cc1	?	14.1µM*	.

Source: PubChem BioAssay (National Center for Advancing Translational Sciences (NCATS))
